ELG1 genotoxic = induces genotoxicity in HEK293T cells with luciferase-tagged ELG1 | HEK293T ELG1-luciferase reporter, luminescence, 16 h | Potency, µM (series often up to 46 µM), without a hit: at the top dose activity change, positive = activation, most hits filed as activators | 1.3% of 330,000 active | AID 504466; also: % of control where 0% means no effect; nearly all actives have a fitted effect of over 60% in size
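Screening used a luciferase reporter fused to human ELG1 in HEK293T cells. Luminescence was read on a CCD plate imager after 16 hr exposure and 30 min ONE-Glo incubation.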
ELG1 DNA repair = inhibitors of ELG1-dependent DNA repair in HEK293T cells; HEK293T ELG1-luciferase reporter, luminescence, 16 h; DNA damage induced by 5-fluorouridine; Potency, µM (titrated, usually from 46.1 µM), inactives show at the top dose activity change, negative = inhibition, actives largely listed as inhibitors; 2.3% of 330,000 active; also: % is scaled to controls: 0 for no effect and ±100 for the full control effect; nearly all actives have a fitted effect of over 55% in size
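In this reporter screen, reduction of luminescence relative to DMSO vehicle indicated activity. Compounds and 5-fluorouridine were added together to 2,000 cells per well, incubated for 16 hr at 37 °C, then developed with ONE-Glo.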
SMN2 splice up = increases expression of the SMN2 splice variant | HEK293 SMN2-luciferase splicing reporter, luminescence, 30-36 h | Potency, µM (titrated, usually from 46.1 µM), without a hit: at the highest dose activity change, positive = activation, usual class: activators | 2.8% of 210,000 active | AID 1458; also: % of control where 0% means no effect; nearly all actives have a fitted effect of over 55% in size
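HEK293 cells carry an SMN2 minigene-luciferase reporter in which exon 7 inclusion puts luciferase in frame. Cells were seeded at 2000 cells/well, attached for 10-12 hours, then exposed to compounds for 30-36 hours at 37C before ONE-Glo luminescence.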
Rab9 prom act = Rab9 promoter activation. 2.8% of 320,000 active. AID 485297. Potency, µM (doses to about 9.22 µM), for the others: top-dose activation, negative = inhibition, hits mostly activators. Huh7 Rab9 promoter-luciferase reporter, luminescence, 24 h; also: % of control where 0% means no effect; nearly all actives have a fitted effect of over 60% in size
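Promoter activation is measured as luciferase luminescence in Huh7 cells stably transfected with a Rab9 promoter–luciferase construct, following 24 h compound exposure at 37 °C and 10 min reagent incubation at ambient temperature.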
FLuc counter = counter-screen for miR-21 project: firefly luciferase inhibitors or activators | Potency, µM (doses to about 57.5 µM), without a hit: at the highest dose activity change, negative = inhibition, usual class: inhibitors | 6.9% of 360,000 active | AID 588342 | purified FLuc, Km substrates, luminescence inhibition | P08659;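 also: plate controls were vehicle for no effect and reference inhibitor for full effect; nearly all actives have a fitted effect of over 55% in size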
Target sequence (P08659 whole entry, looked up): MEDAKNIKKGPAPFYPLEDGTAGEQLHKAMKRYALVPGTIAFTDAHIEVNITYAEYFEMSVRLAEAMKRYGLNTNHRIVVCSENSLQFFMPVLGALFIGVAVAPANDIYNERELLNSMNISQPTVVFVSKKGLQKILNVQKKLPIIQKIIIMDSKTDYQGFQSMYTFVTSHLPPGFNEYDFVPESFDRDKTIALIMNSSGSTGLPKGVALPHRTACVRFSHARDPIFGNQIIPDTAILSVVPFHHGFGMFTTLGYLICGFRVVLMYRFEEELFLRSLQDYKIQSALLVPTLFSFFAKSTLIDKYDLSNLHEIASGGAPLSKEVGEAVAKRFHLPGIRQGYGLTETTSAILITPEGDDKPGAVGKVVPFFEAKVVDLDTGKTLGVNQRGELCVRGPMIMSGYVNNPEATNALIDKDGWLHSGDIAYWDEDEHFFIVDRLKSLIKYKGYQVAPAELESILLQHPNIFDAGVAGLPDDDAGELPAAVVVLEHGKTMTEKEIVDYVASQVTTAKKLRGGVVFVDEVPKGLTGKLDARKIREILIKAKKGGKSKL
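Purified P. pyralis luciferase, 10 nM final, with Km-level 10 uM D-luciferin and 10 uM ATP in 50 mM Tris acetate pH 7.5, 10 mM Mg acetate, 0.01% Tween-20, 0.05% BSA; 6-point qHTS titration about 60 µM downward; luminescence read.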
NPC1 prom act = activates the NPC1 promoter; Huh7 NPC1 promoter luciferase reporter, 24 h; Potency, µM (series often up to 9.22 µM), inactives show top-dose activation, usual class: activators; 2.4% of 320,000 active; AID 485313; also: % of control where 0% means no effect; nearly all actives have a fitted effect of over 60% in size
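Compounds in DMSO were transferred onto Huh7 NPC1-luciferase reporter cells pre-incubated 2 h; after 24 h at 37 °C, Amplite reagent was dispensed and luminescence recorded 10 min later.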
* = called active by the depositor; u = inconclusive; x = no result shown; [ ] = dose if it differs, or a comment. Sampled rows, rich in hits. Any-hit rate of the full collection: about 9.4%. Calls follow the shape of the dose curve; as a rule, active = well fitted curve in the direction sought with a large enough effect; inconclusive = small, poorly fitted or top-dose-only effect, or another doubt; inactive = no such curve, though single readings can be large; an effect the other way counts as inactive or inconclusive. Potency is read from the fitted curve at half-maximal effect.

SMILES	ELG1 genotoxic	ELG1 DNA repair	SMN2 splice up	Rab9 prom act	FLuc counter	NPC1 prom act
CCC/C=C(\CCC)C(NP(=O)(c1ccccc1)c1ccccc1)c1ccc(C(F)(F)F)cc1 (centres undefined)	x	x	-29.4%	x	x	x
CC(=O)c1c(Nc2ccc3c(c2)OCCO3)oc(C)cc1=O	u	u	-5.9%	-17.7%	26.9µM*	-1.2%
Cc1ccccc1C(=O)NC1(C(F)(F)F)N=C(c2ccccc2)N(C2CCCCC2)C1=O (centres undefined)	x	x	0.4%	x	5.1%	x
COc1cc(NC(=O)N(Cc2ccco2)C2CCN(C(C)=O)CC2)cc(OC)c1OC	x	x	x	x	3.6%	x
CCOc1cc(/C=N/NC(=O)c2ccncc2)ccc1OS(C)(=O)=O	0.4%	5.5%	8.2%	-5.2%	1.7%	0.8%
Cc1oc2ncn(CC(C)C)c(=O)c2c1C(=O)NCCCN1CCC(C)CC1	x	x	x	x	-6.0%	x
CCOc1ccc(CCNC(=O)CCn2c(=O)c3cccn3c3ccc(F)cc32)cc1OCC	x	x	x	x	-11.1%	x
COc1ccc(-c2nnc(SCC(=O)c3ccc(NC(C)=O)cc3)o2)cc1OC	x	x	x	x	1.1%	x
COc1cccc(NC(=O)NC(=O)c2c(C)cc(Cl)nc2Cl)c1	-0.6%	6.7%	x	-4.3%	3.2%	1.9%
O=C(NCC1CCCO1)c1cc2ccccc2cc1O (centres undefined)	15.4%	u	x	u	23.9µM*	u
COC(=O)c1sccc1NC(=O)c1cc2c(s1)CCCC2	3.6%	u	7.6%	u	8.49µM*	26.1%
O=C(N/N=C/c1ccc[nH]1)c1c[nH]c2ccccc12	9.3%	u	x	-60.0%	15.1µM*	-44.6%
CCN(CC)c1ccc(/C=C/c2nc3ccccc3s2)cc1	0.461µM*	u	-89.7%	3.7%	0.601µM*	u
COc1ccc(C2=CSC3=NNC4(CCCCC4)NN23)cc1	8.8%	u	5.2%	u	u	-10.8%
CCOC(=O)c1c(C)nc(C)c2c(=O)oc3ccccc3c12	-11.0%	u	13.7%	22.6%	16.9µM*	-3.1%
CSc1ccc(/C=N/N2CCN(c3ccccc3)CC2)cc1	6.5%	-2.5%	u	u	4.8%	u
COCCCn1c(SCC(=O)OC2CCCCC2)nnc1-c1cccs1	-0.5%	1.5%	-5.0%	6.6%	19µM*	0.1%
O=C(N/N=C/c1cccc(Oc2ccccc2)c1)c1cc[n+]([O-])cc1	2.1%	-16.1%	0.9%	-4.2%	u	0.5%
CCn1c(SCC(=O)c2cc(C)n(CC3CCCO3)c2C)nc2ccccc21 (centres undefined)	6.1%	u	-7.5%	u	26.9µM*	25.1%
Cc1nn(C(=O)c2ccc3c(c2)OCO3)c(N)c1-c1ccccc1	u	u	9.8%	8.2%	0.477µM*	-0.6%
Cc1cc(C)nc(SC2=CS(=O)(=O)c3ccccc32)n1	-43.9%	u	u	-4.7%	-12.2%	-8.1%
Cc1ccc(C2=NN3C(=O)c4ccccc4C3C2)cc1 (centres undefined)	u	u	x	u	16.9µM*	u
Cc1cccc(-n2ncc3c(N4CCCc5ccccc54)ncnc32)c1	2.31µM*	u	12.6µM*	2µM*	5.36µM*	2.82µM*
C/C(=N\Nc1ccccn1)c1ccc(S(=O)(=O)NCc2ccco2)cc1	0.0%	-24.7%	24.4%	-2.9%	u	-0.2%
CC(=O)OCc1ccc2c(c1)OCO2	x	x	-11.4%	x	x	x
SMILES	ELG1 genotoxic	ELG1 DNA repair	SMN2 splice up	Rab9 prom act	FLuc counter	NPC1 prom act
COc1ccc(OC)c(Nc2ncnc3c2cnn3-c2cccc(Cl)c2)c1	x	x	x	x	-0.1%	x
CN(CC(=O)Nc1cccc(S(=O)(=O)N2CCOCC2)c1)CC(=O)Nc1ccc(Cl)c(C(F)(F)F)c1	16.2%	12.6µM*	x	-5.5%	4.6%	-1.5%
Cc1ccc(NC(=O)/C(C#N)=C/c2ccc(C(C)C)cc2)cc1C	x	x	-0.1%	x	-19.1%	x
COC(=O)c1scc(-c2ccc(C)cc2)c1S(=O)(=O)Nc1cc(C)ccc1OC	x	x	x	x	7.1%	x
O=C(Nc1ccccc1Br)c1cc(S(=O)(=O)NC2CCCCC2)ccc1F	x	x	x	x	-8.2%	x
S=C(Nc1ccc(-c2nc3ccccc3[nH]2)cc1)Nc1cccnc1	u	u	x	1.41µM*	13.5µM*	u
Cc1cccc(-n2ncc3c(NCc4cccs4)ncnc32)c1	u	u	10µM*	u	9.53µM*	3.55µM*
COc1cc(/C=C/c2ccc3cccc(O)c3n2)ccc1O	16.4µM*	u	x	3.16µM*	6.75µM*	u
COC(=O)c1ccc(COc2cccc(OC)c2)o1	23.1µM*	u	1.8%	-1.7%[1.84 µM]	u	-4.7%
COc1ccc(S(=O)(=O)N(CC(=O)Nc2ccc(F)c(Cl)c2)c2ccc(C)cc2)cc1OC	x	x	x	x	-2.5%	x
C=CCC(C)(O)/C=C/c1ccccc1 (centres undefined)	x	x	3.6%	x	x	x
Cc1[nH]n(C(N)=S)c(=O)c1N=Nc1ccc(S(=O)(=O)N2CCCC2)cc1	1.0%	u	10.4%	13.0%	19µM*	-1.5%
O=C(O)c1cccc(NC(=S)N/N=C/c2ccccn2)c1	u	u	0.891µM*	0.316µM*	0.379µM*	0.282µM*
C/C(=N\Nc1cc(Cl)nc(C)n1)c1ccccc1	8.7%	u	30.6%	u	9.53µM*	u
CCc1ccc(Nc2nnc(SCC(=O)Nc3cccc(S(=O)(=O)NC4=NCCCCC4)c3)s2)cc1	-9.6%	u	12.6µM*	u	0.477µM*	u
Cc1ccc(CNC(=O)c2cc(-c3cc(C)cc(C)c3O)n[nH]2)cc1	-7.6%	-15.9%	x	0.6%	3.8%	1.8%
CCCCOC(=O)c1ccc(NC(=O)c2ocnc2C)cc1	4.7%	28.8%	-8.5%	21.5%	16.9µM*	18.7%
Cc1sc(NC(=O)c2cccnc2)nc1-c1ccccc1	1.5%	-2.9%	0.7%	0.0%	-8.3%	-1.9%
COc1ccc(CCOC(=O)c2ccc(NC(=O)CC#N)cc2)cc1	4.4%	3.3%	x	1.7%	-12.9%	-0.1%
CCn1cc([N+](=O)[O-])c(C(=O)Nc2ccn(Cc3ccccc3)n2)n1	-1.3%	-8.4%	4.3%	-4.7%	3.0%	0.6%
CN1CCc2cc(NC(=O)Nc3cccnc3)ccc21	x	x	u	u	x	9.2µM*
CN(C(=O)c1ccccn1)c1nnc(-c2cnccn2)s1	u	2.6%	x	u	10.7µM*	u
CCCCN(CCCC)CCNC(=O)Cn1nc(CC)n2c(cc3sccc32)c1=O	x	x	6.1%	x	-3.4%	x
